The inhibition is the change of the read-out against control, counted positive when it falls.

The campaign covered roughly 290,000 compounds. About 27,000 (9.3%) were called active. This is one part of a sample in which actives are shown more often than they occur. Unmarked numbers belong to inactive results. Cut-off read from the data, not from the text of the source: active = inhibition mostly above about 28% (no sharp cut-off); inactive = mostly below about 43%.

Consider 26 molecules from PubChem BioAssay AID2315 (National Center for Advancing Translational Sciences (NCATS), 2010).

The test can be described thus: A qHTS for Small Molecule Inhibitors of Shiga Toxin. Note: 0% is about no effect. The following applies: Vero cells, Shiga toxin protein synthesis inhibition reporter; at 38.7 µM, stronger effect = higher value. (In qHTS, concentration-response curves come from the screen itself.)
As for `COc1cc2c(cc1OC)CN(CC(=O)Nc1ccc(F)cc1)CC2`, the inhibition is -6.84%.

With `Cc1ccccc1-n1c(C)cc(/C=C2\NC(=O)NC2=O)c1C`, the inhibition is 55.3% (active).

Regarding `CCc1ccc(N2CC(C(=O)N3CCCCCC3)CC2=O)cc1` (stereo unspecified), the inhibition was 16%.

`CSCC[C@H](NC(=O)N1CCn2c1nc1ccccc12)C(=O)NCc1ccc2c(c1)OCO2`: the inhibition was -0.771%.

As for `COc1cc(CO)ccc1OCC(=O)Nc1cccc2ccccc12`, the inhibition is -2.74%.

On to `COc1ccccc1NC(=O)c1ccc2nc(N3C(=O)CCC3=O)sc2c1`, for which the inhibition is 36%.

`O=C(NC(Cc1ccccc1)C(=O)O)/C(=C\c1ccccc1)NC(=O)c1ccco1` (stereo unspecified): the inhibition was -11.9%.

Consider `COc1ccccc1NC(=O)c1cc(N2C(=O)C3C4CCC(C4)C3C2=O)ccc1Cl` (stereo unspecified), for which the inhibition is -3.33%.

With `O=C(Nc1ccccc1)OCc1cc(-c2ccc(Cl)cc2)on1`, the inhibition was -25%.

Take `COc1ccc(NC(=S)N2CCCC(CO)C2)c(OC)c1` (stereo unspecified): the inhibition is -3.35%.

Turning to `CNC(=O)c1cc2c(ccc3ccccc32)oc1=N`, the inhibition was 30.1%.

For `O=C(O)c1ccccc1-c1ccccc1C(=O)NCCc1ccccc1`, the inhibition was 23.5%.

With `CC(=O)Nc1ccc(S(=O)(=O)NCC2CCC(C(=O)NCCc3ccccc3)CC2)cc1` (stereo unspecified), the inhibition is 3.01%.

`Cc1ccc(COc2ccc(/C=N/NC(=O)CN3CCCCC3)cc2)cc1`: the inhibition is 87.5% (active).

Consider `CCc1ccc(NC(=O)Cn2nnc(C(=O)NCc3ccc(OC)cc3)c2N)cc1`, for which the inhibition was 6.32%.

Regarding `O=C(c1ccccc1)N1N=C(c2ccccc2O)CC1c1ccc(Br)cc1` (stereo unspecified), the inhibition was 10.4%.

For `Cc1cc(NC(=O)Nc2ccccc2[N+](=O)[O-])no1`, the inhibition was 28.7%.

As for `COc1ccccc1OC(C)C(=O)Nc1ccc(S(=O)(=O)Nc2nccs2)cc1` (stereo unspecified), the inhibition is -4.41%.

Take `CCCN1C2CCCC1CC(NC(=O)c1cccc(OC)c1)C2` (stereo unspecified): the inhibition is 12.9%.

Regarding `Cc1cc(C)nc(N/N=C/c2c(CO)cnc(C)c2O)n1`, the inhibition was 3.16%.

Turning to `COc1ccc2c(c1OC)C(=O)OC2Nc1nc(-c2ccccc2)cs1` (stereo unspecified), the inhibition is 36.9% (active).

On to `CC(C)C(=O)Nc1ccc2c(c1)oc1ccccc12`, for which the inhibition was 105% (active).

With `COCCCN1C(=O)c2ccc(C(=O)OCC(=O)NCc3ccccc3OC)cc2C1=O`, the inhibition was 9.09%.

As to `CCCCCCC(O)(CCN1CCCCC1)c1ccccc1` (stereo unspecified), the inhibition is -7.11%.

Take `Cc1ccc(NC(=O)c2cccs2)cc1S(=O)(=O)N(C)C`: the inhibition is 30%.

With `COc1ccc(OC)c(NC(=O)c2ccc3c(c2)CCN3S(C)(=O)=O)c1`, the inhibition was -5.31%.
